# Legend:
# Conditions in all cases: DSSO, in cells
# RPS14 = RPS14 (UniProt P62263)
# RPS18 = RPS18 (UniProt P62269)
# WDR3 = WDR3 (UniProt Q9UNX4)
# RRBP1 = RRBP1 (UniProt Q9P2E9)
# RRP12 = RRP12 (UniProt Q5JTH9)
# RRP15 = RRP15 (UniProt Q9Y3B9)
# RTCB = RTCB (UniProt Q9Y3I0)
# RTRAF = RTRAF (UniProt Q9Y224)
# SAMM50 = SAMM50 (UniProt Q9Y512)
# SDHA = SDHA (UniProt P31040)
# SEH1L = SEH1L (UniProt Q96EE3)
# SEL1L = SEL1L (UniProt Q9UBV2)
# SEPTIN2 = SEPTIN2 (UniProt Q15019)
# SEPTIN8 = SEPTIN8 (UniProt Q92599)
# Chain of SEPTIN8 (Q92599 whole entry): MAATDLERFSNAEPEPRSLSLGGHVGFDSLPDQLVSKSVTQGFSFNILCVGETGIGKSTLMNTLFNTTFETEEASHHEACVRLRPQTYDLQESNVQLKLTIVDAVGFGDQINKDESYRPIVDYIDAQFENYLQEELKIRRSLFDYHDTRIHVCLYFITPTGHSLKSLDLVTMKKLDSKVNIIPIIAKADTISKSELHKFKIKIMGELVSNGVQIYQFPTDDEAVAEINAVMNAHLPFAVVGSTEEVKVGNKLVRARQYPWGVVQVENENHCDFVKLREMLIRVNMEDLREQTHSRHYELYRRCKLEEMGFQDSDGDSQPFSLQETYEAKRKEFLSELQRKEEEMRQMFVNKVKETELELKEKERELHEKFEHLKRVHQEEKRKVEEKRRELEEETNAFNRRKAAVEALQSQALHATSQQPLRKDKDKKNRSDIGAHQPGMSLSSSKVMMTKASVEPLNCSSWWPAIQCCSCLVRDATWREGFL
# TMOD3 = TMOD3 (UniProt Q9NYL9)
# UTP6 = UTP6 (UniProt Q9NYH9)
# SNRPA = SNRPA (UniProt P09012)
# TIMM17A = TIMM17A (UniProt Q99595)
# Chain of TIMM17A (Q99595 whole entry): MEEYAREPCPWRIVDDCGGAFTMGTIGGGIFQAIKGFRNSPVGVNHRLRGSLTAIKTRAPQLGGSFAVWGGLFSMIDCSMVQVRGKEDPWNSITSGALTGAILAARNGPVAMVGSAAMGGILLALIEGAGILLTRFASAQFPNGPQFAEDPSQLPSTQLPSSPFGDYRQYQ
# TMEM109 = TMEM109 (UniProt Q9BVC6)
# Chain of TMEM109 (Q9BVC6 whole entry): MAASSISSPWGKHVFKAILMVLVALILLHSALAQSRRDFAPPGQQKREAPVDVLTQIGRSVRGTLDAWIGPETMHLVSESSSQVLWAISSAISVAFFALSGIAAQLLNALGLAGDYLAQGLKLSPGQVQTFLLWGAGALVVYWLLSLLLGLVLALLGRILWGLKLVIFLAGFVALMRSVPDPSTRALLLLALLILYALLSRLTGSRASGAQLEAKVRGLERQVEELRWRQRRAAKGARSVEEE
# TMX1 = TMX1 (UniProt Q9H3N1)
# SIN3A = SIN3A (UniProt Q96ST3)
# UTP14A = UTP14A (UniProt Q9BVJ6)
# SF3B1 = SF3B1 (UniProt O75533)
# SF3B2 = SF3B2 (UniProt Q13435)
# ZMAT2 = ZMAT2 (UniProt Q96NC0)
# UTP18 = UTP18 (UniProt Q9Y5J1)
# UGGT1 = UGGT1 (UniProt Q9NYU2)
# Chain of UGGT1 (Q9NYU2 whole entry): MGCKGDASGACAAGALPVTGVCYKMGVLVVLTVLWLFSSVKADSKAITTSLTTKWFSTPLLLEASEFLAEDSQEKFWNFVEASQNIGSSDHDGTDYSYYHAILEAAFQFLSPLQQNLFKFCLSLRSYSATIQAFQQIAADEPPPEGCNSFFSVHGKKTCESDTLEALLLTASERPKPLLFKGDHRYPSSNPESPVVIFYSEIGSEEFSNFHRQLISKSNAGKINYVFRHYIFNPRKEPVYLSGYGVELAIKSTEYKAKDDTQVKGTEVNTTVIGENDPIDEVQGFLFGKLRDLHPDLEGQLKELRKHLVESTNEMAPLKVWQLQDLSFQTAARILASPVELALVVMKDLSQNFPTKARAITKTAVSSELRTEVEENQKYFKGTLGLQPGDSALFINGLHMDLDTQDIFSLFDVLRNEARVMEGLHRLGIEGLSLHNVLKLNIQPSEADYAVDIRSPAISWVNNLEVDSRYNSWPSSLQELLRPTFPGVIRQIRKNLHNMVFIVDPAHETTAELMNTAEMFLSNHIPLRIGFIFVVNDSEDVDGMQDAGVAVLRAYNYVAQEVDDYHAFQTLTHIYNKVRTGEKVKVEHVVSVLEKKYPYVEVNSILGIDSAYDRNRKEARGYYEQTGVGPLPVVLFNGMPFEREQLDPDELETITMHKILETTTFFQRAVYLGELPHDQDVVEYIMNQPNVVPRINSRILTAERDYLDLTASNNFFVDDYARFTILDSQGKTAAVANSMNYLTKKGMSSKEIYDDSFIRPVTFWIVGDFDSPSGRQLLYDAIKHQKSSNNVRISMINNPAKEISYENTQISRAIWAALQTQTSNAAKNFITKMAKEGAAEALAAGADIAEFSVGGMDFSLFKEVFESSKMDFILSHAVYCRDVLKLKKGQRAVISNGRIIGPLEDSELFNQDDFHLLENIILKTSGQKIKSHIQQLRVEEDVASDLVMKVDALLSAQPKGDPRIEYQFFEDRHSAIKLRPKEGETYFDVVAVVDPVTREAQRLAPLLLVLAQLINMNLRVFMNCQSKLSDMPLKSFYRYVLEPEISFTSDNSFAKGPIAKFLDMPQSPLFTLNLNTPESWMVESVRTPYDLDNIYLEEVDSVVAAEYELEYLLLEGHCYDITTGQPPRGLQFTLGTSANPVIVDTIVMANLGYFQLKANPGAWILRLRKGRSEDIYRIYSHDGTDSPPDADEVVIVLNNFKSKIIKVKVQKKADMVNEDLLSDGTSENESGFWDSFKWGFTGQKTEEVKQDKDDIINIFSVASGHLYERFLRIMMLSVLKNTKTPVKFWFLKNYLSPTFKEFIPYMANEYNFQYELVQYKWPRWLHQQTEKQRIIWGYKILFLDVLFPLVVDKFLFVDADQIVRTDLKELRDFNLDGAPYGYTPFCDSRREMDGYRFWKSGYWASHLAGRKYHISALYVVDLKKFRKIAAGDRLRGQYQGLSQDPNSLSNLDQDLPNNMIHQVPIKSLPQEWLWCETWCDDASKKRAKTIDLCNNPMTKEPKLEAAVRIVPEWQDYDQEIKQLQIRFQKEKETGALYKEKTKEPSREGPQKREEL
# Chain of CANX, P27824 (P27824 whole entry): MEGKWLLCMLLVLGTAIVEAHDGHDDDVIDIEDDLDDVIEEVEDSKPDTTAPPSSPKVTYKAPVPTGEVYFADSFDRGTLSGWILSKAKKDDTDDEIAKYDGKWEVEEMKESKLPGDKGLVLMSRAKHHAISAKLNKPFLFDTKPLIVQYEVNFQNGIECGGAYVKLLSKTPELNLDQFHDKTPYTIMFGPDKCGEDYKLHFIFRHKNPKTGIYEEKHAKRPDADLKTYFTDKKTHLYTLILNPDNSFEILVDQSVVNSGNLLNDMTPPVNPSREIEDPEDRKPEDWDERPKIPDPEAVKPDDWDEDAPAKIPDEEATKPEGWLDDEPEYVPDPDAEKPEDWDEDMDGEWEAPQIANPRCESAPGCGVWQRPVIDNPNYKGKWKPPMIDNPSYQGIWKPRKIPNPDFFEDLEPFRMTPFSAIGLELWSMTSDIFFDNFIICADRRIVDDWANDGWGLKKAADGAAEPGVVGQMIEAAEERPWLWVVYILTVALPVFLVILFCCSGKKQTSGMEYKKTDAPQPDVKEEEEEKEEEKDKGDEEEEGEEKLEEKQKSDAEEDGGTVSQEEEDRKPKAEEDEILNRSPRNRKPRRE
# Chain of RTRAF (Q9Y224 whole entry): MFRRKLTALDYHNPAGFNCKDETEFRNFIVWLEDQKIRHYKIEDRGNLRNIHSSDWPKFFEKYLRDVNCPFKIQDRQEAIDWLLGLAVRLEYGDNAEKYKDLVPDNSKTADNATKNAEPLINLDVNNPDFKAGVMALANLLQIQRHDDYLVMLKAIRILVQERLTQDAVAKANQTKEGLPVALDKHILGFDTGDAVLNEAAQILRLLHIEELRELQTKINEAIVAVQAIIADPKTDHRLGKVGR
# Chain of HTATSF1, O43719 (O43719 whole entry): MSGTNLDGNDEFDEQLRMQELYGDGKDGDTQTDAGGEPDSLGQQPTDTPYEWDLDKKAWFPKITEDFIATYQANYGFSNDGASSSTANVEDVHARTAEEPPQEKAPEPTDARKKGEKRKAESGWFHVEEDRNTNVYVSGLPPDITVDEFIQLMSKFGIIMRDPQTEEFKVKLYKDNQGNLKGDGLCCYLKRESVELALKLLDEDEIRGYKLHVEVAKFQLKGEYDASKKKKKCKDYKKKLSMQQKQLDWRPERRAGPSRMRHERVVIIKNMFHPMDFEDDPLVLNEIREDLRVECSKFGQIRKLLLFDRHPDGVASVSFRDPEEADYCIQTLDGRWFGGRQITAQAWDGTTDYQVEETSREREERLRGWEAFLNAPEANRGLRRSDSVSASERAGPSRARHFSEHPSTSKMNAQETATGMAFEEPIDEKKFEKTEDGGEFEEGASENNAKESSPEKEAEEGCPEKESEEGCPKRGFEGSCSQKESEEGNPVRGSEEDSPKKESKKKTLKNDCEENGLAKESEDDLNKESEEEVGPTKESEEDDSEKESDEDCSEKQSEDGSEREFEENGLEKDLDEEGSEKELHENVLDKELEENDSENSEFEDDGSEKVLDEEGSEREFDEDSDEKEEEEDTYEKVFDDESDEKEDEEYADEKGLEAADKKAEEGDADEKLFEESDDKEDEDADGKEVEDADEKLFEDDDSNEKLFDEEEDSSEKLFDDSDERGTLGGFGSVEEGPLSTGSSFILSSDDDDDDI
# Chain of NUP43, Q8NFH3 (Q8NFH3 whole entry): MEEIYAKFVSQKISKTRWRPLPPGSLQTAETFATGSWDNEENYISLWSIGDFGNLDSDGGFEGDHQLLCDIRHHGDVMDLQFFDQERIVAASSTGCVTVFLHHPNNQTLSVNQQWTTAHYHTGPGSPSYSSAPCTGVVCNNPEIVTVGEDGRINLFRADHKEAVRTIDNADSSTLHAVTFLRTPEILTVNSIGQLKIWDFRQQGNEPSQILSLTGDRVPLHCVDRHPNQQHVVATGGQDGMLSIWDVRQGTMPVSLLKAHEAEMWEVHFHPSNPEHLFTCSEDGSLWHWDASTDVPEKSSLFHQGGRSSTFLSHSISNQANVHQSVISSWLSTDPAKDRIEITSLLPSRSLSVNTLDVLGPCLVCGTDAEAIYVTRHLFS
# Chain of SAMM50 (Q9Y512 whole entry): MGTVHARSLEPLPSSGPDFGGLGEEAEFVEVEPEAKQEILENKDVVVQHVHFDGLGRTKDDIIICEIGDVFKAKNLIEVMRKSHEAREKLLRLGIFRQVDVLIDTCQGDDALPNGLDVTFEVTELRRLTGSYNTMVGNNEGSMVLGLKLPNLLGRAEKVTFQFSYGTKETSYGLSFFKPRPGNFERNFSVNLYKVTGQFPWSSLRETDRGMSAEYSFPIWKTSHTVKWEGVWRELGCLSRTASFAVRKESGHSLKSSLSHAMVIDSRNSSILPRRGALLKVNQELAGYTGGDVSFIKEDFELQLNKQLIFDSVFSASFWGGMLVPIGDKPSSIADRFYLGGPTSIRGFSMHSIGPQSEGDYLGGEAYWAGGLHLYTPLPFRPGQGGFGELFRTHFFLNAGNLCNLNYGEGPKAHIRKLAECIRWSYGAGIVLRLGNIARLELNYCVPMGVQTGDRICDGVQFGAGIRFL
# Chain of SNRPE, P62304 (P62304 whole entry): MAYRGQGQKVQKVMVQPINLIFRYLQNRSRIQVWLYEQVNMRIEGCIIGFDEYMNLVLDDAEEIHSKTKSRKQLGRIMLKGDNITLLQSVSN
substance,measurement,setting,value
"EIF3D, O15371",cross-linked residues,RPS14,K514 - K125
"MPHOSPH10, O00566",cross-linked residues,RPS18,K376 - K137
same,cross-linked residues,WDR3,K564 - K749
"EEF1G, P26641",cross-linked residues,RRBP1,K219 - K1159
"BYSL, Q13895",cross-linked residues,RRP12,K139 - K185
"RSL24D1, Q9UHA3",cross-linked residues,RRP15,K141 - K156
"DDX1, Q92499",cross-linked residues,RTCB,S700 - K206
"FAM98A, Q8NCA5",cross-linked residues,RTRAF,K277 - K171
"C2orf49, Q9BVC5",cross-linked residues,RTRAF,K84 - K62
"CHCHD3, Q9NX63",cross-linked residues,SAMM50,S44 - K74
"SDHB, P21912",cross-linked residues,SDHA,K167 - K167
"NUP43, Q8NFH3",cross-linked residues,SEH1L,K161 - K96
"ERLEC1, Q96DZ1",cross-linked residues,SEL1L,K292 - K504
"SEPTIN6, Q14141",cross-linked residues,SEPTIN2,K191 - K249
"SEPTIN7, Q16181",cross-linked residues,SEPTIN8,K373 - K362
"FLNA, P21333",cross-linked residues,TMOD3,K876 - K337
"WDR46, O15213",cross-linked residues,UTP6,K83 - K81
"SNRPB2, P08579",cross-linked residues,SNRPA,K57 - K96
"TIMM50, Q3ZCQ8",cross-linked residues,TIMM17A,T46 - K56
"CANX, P27824",cross-linked residues,TMEM109,K516 - K215
same,cross-linked residues,TMX1,K516 - K279
"HDAC1, Q13547",cross-linked residues,SIN3A,K74 - K569
"UTP20, O75691",cross-linked residues,UTP14A,K2250 - K122
"HTATSF1, O43719",cross-linked residues,SF3B1,K297 - S332
same,cross-linked residues,SF3B2,K217 - K543
"PRPF38A, Q8NAV1",cross-linked residues,ZMAT2,K7 - K45
"WDR36, Q8NI36",cross-linked residues,UTP18,K179 - S171
"SNRPE, P62304",cross-linked residues,SF3B2,K12 - K352
"ANXA4, P09525",cross-linked residues,TMEM109,K57 - K215
"SELENOF, O60613",cross-linked residues,UGGT1,T82 - K362

# — paper PMC13423814
